CYP2C19 inh – blocks human cytochrome P450 2C19. P33261. CYP2C19 Supersomes, luciferin-H EGE luminescence, 30 min. inhibition, % at 5 µM. actives 21% (n = 96,000);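 active means CYP2C19 inhibition above a set limit at 5 µM in the primary screen, cut at about 50% in these data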;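 further: plate controls were negative control wells for no effect and 2.5 mM tranylcypromine positive control for full effect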
Target sequence (P33261 whole entry, looked up): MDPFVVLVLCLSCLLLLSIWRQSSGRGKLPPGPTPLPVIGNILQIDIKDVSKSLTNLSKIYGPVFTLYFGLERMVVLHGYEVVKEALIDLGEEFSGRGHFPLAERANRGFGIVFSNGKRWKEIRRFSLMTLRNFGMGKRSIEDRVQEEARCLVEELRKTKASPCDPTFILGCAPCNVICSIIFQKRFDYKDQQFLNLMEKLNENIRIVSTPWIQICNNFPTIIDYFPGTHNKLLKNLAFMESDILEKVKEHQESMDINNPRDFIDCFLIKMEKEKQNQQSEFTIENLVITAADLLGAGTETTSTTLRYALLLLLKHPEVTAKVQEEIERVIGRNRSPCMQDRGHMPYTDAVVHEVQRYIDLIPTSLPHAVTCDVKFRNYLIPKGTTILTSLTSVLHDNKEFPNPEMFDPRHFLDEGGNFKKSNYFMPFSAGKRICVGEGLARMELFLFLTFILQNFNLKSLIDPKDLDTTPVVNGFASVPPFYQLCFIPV
CYP2C9 activ – increases human cytochrome P450 2C9 activity. recombinant CYP2C9, luciferin-H conversion, luminescence; active compounds read high; factor 1 = untreated enzyme, 0 = blocked. activation factor at 5 µM. actives 1.4% (n = 96,000). P11712;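 active means activation factor of 2 or more for CYP2C9 at a 5 µM dose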;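 further: 0 = sulfaphenazole-blocked wells and 1 = vehicle-only wells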
CYP2C9 inhib – blocks human cytochrome P450 2C9. inhibition, % at 5 µM. actives 20% (n = 96,000). P11712. CYP2C9 Supersomes, luciferin-H conversion, luminescence;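 active means blocking of liver enzyme CYP2C9 beyond about 50% at 5 µM, limit read from the data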
MRP1 act – MRP-1 activation | H69AR cells + doxorubicin, viability rescue, CellTiter-Glo | viability increase, % at 10 µM | actives 0.61% (n = 140,000);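 active means viability gain under doxorubicin at or above a set limit, the compound median plus 3 SD, cut at about 4.7% in these data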;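 further: MRP-1 overexpressing cells given doxorubicin 25 µM after compound pretreatment; 18-22 h compound pretreatment then 72 h with doxorubicin before readout; 0% = doxorubicin-only wells and 100% = vehicle-treated cells without doxorubicin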
MRP resist rev – MRP-mediated drug resistance reversal. H69AR cells + 2 uM doxorubicin, CellTiter-Glo, 72 h. differential viability (reversal), % at 10 µM. actives 0.04% (n = 85,000). AID 602;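 active means viability drop by adding the cancer drug above about 55%, with treated viability meeting a 40% cutoff, limit read from the data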;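 further: viability without doxorubicin minus viability with 2 µM doxorubicin for each compound; larger differential means the compound sensitizes cells more to doxorubicin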
CYP2C19 activ – activators of human cytochrome P450 2C19 | 96,000 tested, under 10 active | P33261 | activation factor at 5 µM | recombinant CYP2C19, luciferin-H EGE luminescence; active compounds read high; 0 = fully inhibited enzyme, 1 = untreated enzyme;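 active means activation factor of at least 2 at 5 µM in the primary screen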;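 further: 0 = wells with 2.5 mM tranylcypromine and 1 = vehicle-only wells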
The depositor's hits bear a star; . = no result given. Sampled rows, rich in hits. Any-hit rate of the full collection: about 21%.

SMILES	CYP2C19 inh	CYP2C9 activ	CYP2C9 inhib	MRP1 act	MRP resist rev	CYP2C19 activ
Cc1nc(CN2CCN(C(=O)c3ccc(Br)cc3)CC2)cs1	14	1.2	-16	-3	28	0.9
COc1cc(S(=O)(=O)N(Cc2cccs2)CC2CCCO2)ccc1-n1cnnn1 (centres undefined)	47	0.7	31	-3	13	0.5
CCOCCCNC(=S)Nc1cc(C)cc(C)c1	.	.	.	-2	.	.
O=C1/C(=C\c2cccnc2)CCc2ccccc21	75*	0.7	28	-6	.	0.3
COc1ccc(N2CCN(C(c3cccc(OC)c3OC)c3nnnn3C3CCCC3)CC2)cc1 (centres undefined)	80*	0.3	73*	2	3	0.2
COc1ccccc1OCCn1c(=O)sc2ccccc21	68*	0.3	66*	0	6	0.3
CN(CC(=O)Nc1ccc(C#N)cc1)Cc1ccc(Cl)cc1	89*	0.2	75*	-3	20	0.1
Cc1ccc2nsnc2c1S(=O)(=O)Nc1cccc2nsnc12	23	0.1	90*	-1	16	0.8
COc1ccc(S(=O)(=O)Nc2ccccc2OC)cc1NC(=O)c1cc2ccccc2oc1=O	.	.	.	-4	.	.
CC(OC(=O)c1nsc(Cl)c1Cl)C(=O)NCc1cccs1 (centres undefined)	20	0.7	34	1	-1	0.8
CCOc1cc(C)c(Cl)cc1S(=O)(=O)n1cnc2ccccc21	25	1	0	-3	-25	0.7
CCOC(=O)C1CCCN(C(=O)c2ccco2)C1 (centres undefined)	37	0.7	26	-2	-31	0.6
O=C(/C=C/c1ccc(Cl)cc1)c1cccnc1	94*	0.5	52*	-2	-18	0.1
Cc1ccc(N(CC(O)Cn2c3ccccc3c3ccccc32)S(C)(=O)=O)cc1 (centres undefined)	94*	0	96*	-3	-17	0.1
COC(=O)C(C)(C)ONC(=O)Nc1ccccc1	.	.	.	-2	.	.
O=C(CSc1nc(Nc2ccccc2)nc(N2CCOCC2)n1)Nc1ccc([N+](=O)[O-])cc1	53*	0.2	77*	-6	-6	0.5
COc1ccc(Nc2nccc3c2nnn3C)cc1	39	0.9	12	-1	-9	0.6
N#Cc1cc([N+](=O)[O-])cnc1Nc1ccccc1	.	.	.	0	.	.
Cn1c(SCc2nc(-c3ccc(Cl)cc3)no2)nnc1-c1ccco1	60*	0.4	56*	-2	-6	0.4
Cc1c(CCO)c(=O)n(-c2ccccc2)n1S(=O)(=O)c1ccc(Cl)cc1	70*	0.5	47	-1	-2	0.3
Cc1onc(-c2ccccc2Cl)c1C(=O)Nc1ccc(OCC(=O)N2CCOCC2)cc1	.	.	.	-1	-1	.
Cc1c(N/C(=N/S(=O)(=O)c2ccc(Cl)cc2)c2ccccc2)c(=O)n(-c2ccccc2)n1C	.	.	.	0	.	.
O=C(CS(=O)c1cccc(C(F)(F)F)c1)Nc1ccccc1Cl (centres undefined)	55*	3.3*	-231	-1	.	0.5
O=C(CSc1nc2ccccc2o1)Nc1ccc(Cl)cc1	24	0.5	50	-1	-11	0.8
CCOC(=O)c1ccc(NC(=O)CN2C(=O)C(CC)SC(CC)C2=O)cc1 (centres undefined)	.	.	.	4	.	.
SMILES	CYP2C19 inh	CYP2C9 activ	CYP2C9 inhib	MRP1 act	MRP resist rev	CYP2C19 activ
CCOC(=O)c1ccc(NS(=O)(=O)c2cccc3nsnc23)cc1	37	0.2	78*	-1	15	0.6
CCn1c(SCC(=O)NNC(=O)c2ccccc2)nnc1-c1ccncc1	-13	1.1	-8	0	.	1.1
S=C(NCc1ccccn1)Nc1ccc(Cl)cc1Cl	66*	1	4	0	.	0.3
COc1cccc(-n2c(SCC(N)=O)nnc2-c2c[nH]c3ccccc23)c1	89*	0.7	31	-2	-1	0.1
O=C(CSCc1cnn(-c2ccccc2)c1-n1cccc1)N1CCN(Cc2ccccc2)CC1	89*	0	96*	0	-2	0.1
Cc1ccc(-c2c(C#N)c(N)nc3c2CCCC3)s1	21	1.3	-25	-1	.	0.8
CCOc1ccc(CCNC(=O)Cn2c(-c3nonc3N)nc3ccccc32)cc1OCC	45	0.3	70*	-4	-18	0.6
CNC[C@H](O)c1cccc(O)c1	.	.	.	-1	-2	.

Bioassay records (PubChem)
